Compound activity (PubChem BioAssay)
D1 PAM = Potentiators of Human D1 Dopamine Receptor: qHTS | potentiation, % at 10 µM | D(1A) dopamine receptor (Homo sapiens), P21728 | HEK293 TREx D1 cells, calcium flux, dopamine EC20 potentiation | 360,000 compounds, 0.036% hits; in the data active means potentiation above about 30%
D3 ag = qHTS of D3 Dopamine Receptor Agonist: qHTS; D(3) dopamine receptor (Homo sapiens), P35462; D3R DiscoveRx beta-arrestin cells, luminescence, 90 min; max activation, %; 410,000 compounds, 0.58% hits; AID 652048, 2013; in the data active means max activation above about 30%
Target sequence (P35462 whole entry, looked up): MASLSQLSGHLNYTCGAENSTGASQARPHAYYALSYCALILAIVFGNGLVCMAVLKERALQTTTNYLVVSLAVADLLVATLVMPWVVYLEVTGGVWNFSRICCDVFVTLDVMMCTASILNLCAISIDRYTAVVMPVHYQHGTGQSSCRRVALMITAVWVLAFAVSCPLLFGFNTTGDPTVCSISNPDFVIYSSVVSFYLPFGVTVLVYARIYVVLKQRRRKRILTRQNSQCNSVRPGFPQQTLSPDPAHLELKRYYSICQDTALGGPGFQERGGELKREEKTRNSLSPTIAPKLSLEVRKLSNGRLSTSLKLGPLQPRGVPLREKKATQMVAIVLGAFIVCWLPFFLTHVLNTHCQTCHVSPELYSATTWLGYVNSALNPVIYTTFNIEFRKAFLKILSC
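Cells at 1500/well, incubated overnight, then treated with pinned compounds (dopamine as control) for 90 min at 37 degrees C. DiscoveRx reagent added for 30 - 60 minutes at room temperature; luminescence read.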
D1 ag = Allosteric Agonists of the Human D1 Dopamine Receptor: qHTS. activation, % at 2 µM. 360,000 compounds, 1% hits. D(1A) dopamine receptor (Homo sapiens), P21728. HEK293 T-REx D1 cells, calcium flux, agonist mode. AID 504660, 2011; in the data active means activation above about 30%
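Tetracycline-induced HEK293 TREx D1 cells, force-coupled to calcium signalling, were dye-loaded with a no-wash calcium kit. Compound was pin-added after a 10 s baseline. Fluorescence was read kinetically at 1 cycle/s for 180 s, with calcium rises flagged as agonism.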
DRD3 antagonist = qHTS of D3 Dopamine Receptor Antagonist: qHTS | D(3) dopamine receptor (Homo sapiens), P35462 | D3R cells, DiscoveRx beta-arrestin luminescence, antagonist mode; stronger effect = lower value | max response, negative = inhibition, % | 360,000 compounds, 2.5% hits | AID 652054, 2013; in the data active means max response below about -50%; inconclusive means no clear call, values can overlap the other calls
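Cells expressing the human receptor were seeded at 1500 cells/well, incubated overnight at 37 degrees C in 5% CO2, then exposed to library compounds with dopamine controls for 90 minutes at 37 degrees C before luminescent detection.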
D1 antag = Antagonist of Human D 1 Dopamine Receptor: qHTS; D(1A) dopamine receptor (Homo sapiens), P21728; HEK293 TREx D1 cells, calcium flux, dopamine EC80; stronger effect = lower value; activity change, negative = inhibition, % at 10 µM; 360,000 compounds, 3.2% hits; AID 504652, 2011; in the data active means activity change below about -30%
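Kinetic fluorescence of a calcium dye serves as the read-out. D1-expressing Hek293 Trex cells, induced overnight at 30 C, are exposed to compound for 180 s before an EC80 dopamine addition, then read 180 s further.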
Hits are given with their value; – = inactive; ? = inconclusive; · = not tested or not shown. This is a sample that favours compounds with a hit; in the whole collection about 6.1% have one here.

SMILES | D1 PAM | D3 ag | D1 ag | DRD3 antagonist | D1 antag
CC(Cc1ccccc1)C(=O)NCc1ccncc1 (stereo not given) | – | – | – | ? | –
Cn1cc(CN2CCN(c3ccccc3)CC2)c2ccccc21 | – | – | – | -79 | –
O=C(c1ccc(COc2ccc(Cl)cc2)cc1)N1CCCCC1 | · | – | – | – | –
COc1cccc(N2C(N)=NC(N)=NC2(C)C)c1 | – | – | – | – | -54.0
N#Cc1c(SCC(=O)Nc2ccccc2C(F)(F)F)sc2c(O)cc(=O)[nH]c12 | – | – | – | – | -33
CC1CCCN(CCCNC(=O)c2cc3c(Cl)nc4ccccc4c3s2)C1 (stereo not given) | – | – | – | -64.6 | –
Cc1ccc(N(Cc2cccs2)C(=O)COc2ccccc2[N+](=O)[O-])cc1 | – | – | – | · | –
CC(=O)C1=CCC(c2ccco2)N(S(=O)(=O)c2ccc(C)cc2)C1 (stereo not given) | · | – | · | – | ·
Cn1c(=O)oc2cc(S(=O)(=O)N3CCc4ccccc43)ccc21 | – | – | 38.0 | – | –
COc1cc(/C=C(\C#N)c2nc3ccc(C)cc3[nH]2)c([N+](=O)[O-])cc1OC | – | – | – | -52 | –
Cc1ccc(OCCSc2nc(-c3ccccc3C)nc3cc(=O)[nH]n23)cc1Cl | – | – | – | · | -62
O=C1C=C(O)c2cccc3cccc1c23 | – | – | – | -76.5 | –
Cc1ccc2nsnc2c1NS(=O)(=O)c1c(C)ccc2nsnc12 | – | – | – | – | –
COc1ccc(C(CNc2ccc(S(=O)(=O)N3CCN(C)CC3)cc2[N+](=O)[O-])N(C)C)cc1 (stereo not given) | – | – | – | – | –
OC(COc1cccc2ccccc12)CN1CCN(c2cccc(Cl)c2)CC1 (stereo not given) | – | 45 | – | – | –
CN(C)c1ccc(C2C=C(c3ccccc3)Nc3nnnn32)cc1 (stereo not given) | – | – | 31 | · | –
CCOc1ccc(/C(O)=C2/C(=O)C(=O)N(c3ccccn3)C2c2ccc(F)cc2)c(C)c1 (stereo not given) | – | – | – | – | –
O=[N+]([O-])c1ccc(Cl)cc1C=NNc1ccccn1 | · | – | · | – | ·
C=CCN(C/C(=N\O)c1sc(C(=O)OCC)nc1C)c1cccc(Br)c1 | · | 63 | · | – | ·
CCOc1ccc(Br)cc1S(=O)(=O)Nc1ccc(C(=O)Nc2ccc(C)cc2)cc1 | – | – | – | – | –
CC(C)CC1=NN2C(=N)/C(=C\c3coc4ccccc4c3=O)C(=O)N=C2S1 | – | – | 61.2 | – | –
COc1cccc(NC(=O)CN(C)C(=O)c2ccc(S(=O)(=O)Nc3ccccc3F)cc2)c1 | – | – | – | – | –
CC(=O)Nc1cccc(-c2ccnc3c2CC(C(=O)NCCc2ccccc2)O3)c1 (stereo not given) | · | – | · | – | ·
Cc1cc(C)cc(N(C(=O)c2ccc(Br)o2)C2C=CS(=O)(=O)C2)c1 (stereo not given) | – | – | – | – | –
CCOC(=O)C1CCN(C(=O)Cn2c(=O)c3cccn3c3cccnc32)CC1 | – | – | – | – | –
SMILES | D1 PAM | D3 ag | D1 ag | DRD3 antagonist | D1 antag
COc1ccc(CC2(CO)CCN(Cc3cnn(-c4ccc(F)cc4)c3)CC2)cc1 | – | – | 47 | – | –
O=C(Nc1ccc(Nc2ccccc2)cc1)c1cc([N+](=O)[O-])ccc1Cl | – | – | – | -51 | –
CSc1ncccc1C(=O)OCC(=O)NCCCc1ccccc1 | · | – | · | – | ·
COc1cc(N2CCCC2)c(OC)cc1/C=C(/C#N)c1cccc(F)c1 | – | – | 56 | ? | –
COc1cccc(N(C(=O)c2ccco2)c2nc(-c3sc(NC(=O)c4ccco4)nc3C)cs2)c1 | – | 32 | – | – | –
Cc1cccc2sc(N(CCN(C)C)C(=O)C3CCN(S(=O)(=O)c4cccs4)CC3)nc12 | – | – | 39 | – | –
COCCNCCCCOc1ccccc1-c1ccccc1 | – | – | – | – | –
O=[N+]([O-])c1ccc(N/N=C/c2cccc(O)c2)cc1 | – | – | – | ? | –
COc1ccc(NS(=O)(=O)c2ccc3c(c2)CCN3C(=O)C2CC2)cc1OC | – | – | – | · | -32.8
CCC(C)(C)NC(=O)C(c1ccc(C)cc1)N(CC1CCCO1)C(=O)CCC(=O)Nc1ccccn1 (stereo not given) | – | – | – | – | –
Cc1ccc(Nc2ccc(N3CCN(C(=O)c4ccc([N+](=O)[O-])cc4Cl)CC3)nn2)cc1 | – | – | – | · | ·
NC1(C(=O)O)CC1 | · | – | · | -75.3 | ·
CC(C(=O)Oc1ccc2c(c1)OCO2)N1C(=O)c2ccccc2C1=O (stereo not given) | – | · | – | · | -40.1
CC(=O)Nc1ccc(C(=O)Nc2nc(-c3cccnc3)cs2)cc1 | – | – | – | – | –
O=C(c1ccc2c(c1)N(Cc1cccc(F)c1)C(=O)c1ccccc1S2)N1CCCC1 | – | – | – | · | –
CN1CCN(/N=C/c2nc(-c3ccc(Cl)cc3)n3ccccc23)CC1 | – | – | – | – | -61
Cc1[nH]c2ccccc2c1C(=O)CN1C(=O)C(=O)N(Cc2ccco2)C1=O | – | – | – | – | –
Cc1cccc(C(=O)NC(=S)NNC(=O)c2cccs2)c1 | – | – | 213.2 | ? | –
COCCn1c(=NC(=O)CSCC(=O)N2CCOCC2)sc2ccccc21 | – | – | – | – | -46
COc1ccc(NC(=O)CSc2nc(-c3ccccc3)cc(-c3cc(OC)c(OC)c(OC)c3)c2C#N)c(OC)c1 | – | – | 33 | · | –
COc1ccc(C(=O)Nc2ccccc2C(=O)OCc2cc(=O)n3nc(C4CC4)sc3n2)cc1 | – | – | – | · | –
CC(C)c1ccc(NC(=O)N2CCN(c3ccc(Cl)c(Cl)c3)CC2)cc1 | – | – | – | · | –
Cc1ccc(-c2nn(-c3ccccc3)cc2/C=C/C(=O)Nc2nccs2)cc1 | – | – | – | – | -31
CCOC(=O)c1sc2nc(C)nc(NCc3ccc(F)cc3)c2c1C | – | – | – | – | –
COC(=O)c1c(-c2ccc(OC)cc2)sc2cc(OC)c(OC)cc12 | · | – | · | – | ·
SMILES | D1 PAM | D3 ag | D1 ag | DRD3 antagonist | D1 antag
CC1CCN(C(=O)c2cc3c(=O)n(C)c4cc(Cl)ccc4c3s2)CC1 | – | – | – | · | –
CCOC(=O)/C(=C\c1ccc([N+](=O)[O-])o1)NC(=O)c1ccccc1 | – | – | – | – | -36
COc1ccc(C)cc1-n1cnnn1 | – | – | – | – | –
C#CCN(C[C@@H]1[C@@H](OC(=O)NCCCCCC)[C@@H](OC(=O)NCCCCCC)Cn2c(=O)n(CCCCCC)c(=O)n21)S(=O)(=O)c1ccc(C)cc1 | · | – | · | – | ·
COc1ccc(-c2nc3ccc(C)cn3c2Cc2ccccc2)cc1OC | · | – | · | – | ·
COc1ccc(N2CCN(CCNC(=O)Nc3ccc(C)c(Cl)c3)CC2)cc1 | – | – | 31 | ? | –
